D2 antagonist – HTS Assay for Allosteric Antagonists of the Human D2 Dopamine Receptor: Primary Screen for Antagonists; inhibition, % at 10 µM; 2% of 340,000 active; AID 485344, 2010; HEK293 TREx D2 cells, calcium flux, dopamine EC80; in the data active means inhibition above about 30%; inactive means below that, where a call was filed; further: 0% is about no effect
Target sequence (P14416 whole entry, looked up): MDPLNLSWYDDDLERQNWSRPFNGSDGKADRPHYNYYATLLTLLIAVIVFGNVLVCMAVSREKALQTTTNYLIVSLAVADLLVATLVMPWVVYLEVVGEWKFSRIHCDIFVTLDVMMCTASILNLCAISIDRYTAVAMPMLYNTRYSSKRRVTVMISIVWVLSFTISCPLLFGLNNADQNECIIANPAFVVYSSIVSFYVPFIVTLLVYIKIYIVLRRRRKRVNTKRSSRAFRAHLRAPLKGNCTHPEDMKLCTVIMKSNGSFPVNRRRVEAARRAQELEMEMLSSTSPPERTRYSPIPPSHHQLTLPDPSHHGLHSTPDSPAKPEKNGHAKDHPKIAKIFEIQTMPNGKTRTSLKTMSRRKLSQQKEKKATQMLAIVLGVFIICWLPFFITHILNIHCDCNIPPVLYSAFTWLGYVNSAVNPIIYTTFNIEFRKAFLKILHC
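Cells plated overnight at 30 C with tetracycline; no-wash calcium dye, 30–90 min RT; 10 s baseline; compound pinned; 180 s read; EC80 dopamine added; another 180 s read.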
D2 ag-1 – HTS Assay for Allosteric Agonists of the Human D2 Dopamine Receptor: Primary Screen for Agonists; AID 485358, 2010; HEK293 T-REx D2 cells, calcium flux agonist mode; 0.53% of 340,000 active; activation, % at 2 µM; D(2) dopamine receptor (Homo sapiens), P14416;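 active means activation over 3 SD above normal in the single-dose calcium agonist read, cut at about 30% in these data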; further: 0% is about no effect
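Agonism is scored from calcium flux in a force-coupled, inducible HEK293 cell line expressing D2, read kinetically for 180 s after compound addition against dopamine controls.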
D2 ag-2 – Beta-Arrestin HTS for Positive Allosteric Modulators of the Human D2 Dopamine Receptor: Agonists. activation, % (concentration not given with the values). AID 624465, 2012. DiscoveRx PathHunter D2 beta-arrestin, luminescence, 90 min; 100% = 57 uM dopamine signal. D(2) dopamine receptor (Homo sapiens), P14416. 0.084% of 360,000 active; in the data active means activation above about 40%; inconclusive means between about 15% and that limit
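DiscoveRx PathHunter D2 beta-arrestin cells (2,100/well) attached overnight, then compound-stimulated 90 min at 37 C in HBSS/10 mM HEPES/0.1% Tween-20 buffer; beta-galactosidase complementation read by luminescence after 1 h at ambient temperature. Dopamine 57 uM final (EC100) as control.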
D2 PAM-1 – HTS Assay for Positive Allosteric Modulators of the Human D2 Dopamine Receptor: Primary Screen for Potentiators. D(2) dopamine receptor (Homo sapiens), P14416. 0.34% of 340,000 active. potentiation, % at 10 µM. HEK293 T-REx D2, calcium flux, EC20 dopamine potentiation;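 active means potentiation over 3 SD above the plate norm, cut at about 30% in these data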; further: 0% is about no effect
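Potentiation of an EC20 dopamine calcium response is measured in a force-coupled, tetracycline-inducible Hek293 Trex D2 line. Compound-only kinetic reads over 180 s flag agonists before dopamine addition.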
D2 PAM-2 – Beta-Arrestin HTS for Positive Allosteric Modulators of the Human D2 Dopamine Receptor: Potentiators; D(2) dopamine receptor (Homo sapiens), P14416; 0.23% of 360,000 active; potentiation, % (test concentration not listed); DiscoveRx D2 beta-arrestin cells, luminescence, 90 min; 100% = 57 uM dopamine signal; in the data active means potentiation above about 50%; inconclusive means mostly about 30% to 49%
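D2 cells co-treated with compound plus 50 nM dopamine (EC20) for 90 min at 37 deg C to detect potentiation. Beta-arrestin recruitment was read as enzyme-fragment luminescence after 1 h at ambient temperature. Full response was set by 57 uM dopamine.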
The depositor's hits bear a star; ? = inconclusive; . = not tested or not shown. In the library only some 2.4% were active in any assay of this set; here they are far more common.

SMILES	D2 antagonist	D2 ag-1	D2 ag-2	D2 PAM-1	D2 PAM-2
CCCCN1CC(=O)N2[C@@H]3c4cc(OC)ccc4OC[C@@H]3[C@H](C(=O)OCC)[C@]2(C)C1=O	.	.	-2	.	0
CCCOc1ccc(C(=O)Nc2ccc3oc(-c4ccc(N(C)C)cc4)nc3c2)cc1	.	0	.	14	.
COc1cccc(NC(=O)Cn2c(=O)n(CC(=O)NCc3ccc(C)cc3)c(=O)c3sccc32)c1	.	2	.	17	.
CCS(=O)(=O)c1nc(S(=O)(=O)c2ccc(C)cc2)c(NCCCOC)s1	.	0	.	2	.
C[C@H](O)[C@@H]1C(=O)N2CCc3ccc(-c4ccccc4)cc3[C@@H]2C[C@@H]1N(C)C(=O)Nc1cc(Cl)cc(Cl)c1	.	.	0	.	.
CC(=O)c1cccc(NC(=O)c2ccc(-c3ccccc3[N+](=O)[O-])o2)c1	33*	0	0	-16	-21
O=C(NCCSCc1ccco1)Nc1cc(Cl)cc(Cl)c1	30*	2	-1	-13	-17
N#CC1=C(SCC(=O)NC23CC4CC(CC(C4)C2)C3)NC(=O)C(C#N)C12CCCCC2 (centres undefined)	-39	1	2	94*	8
COc1cccc2sc(N3CCN(C(=O)c4ccc([N+](=O)[O-])o4)CC3)nc12	-2	1	10	-8	21
O=C(NCCc1ccccc1)c1ccc(CS(=O)(=O)c2ccc(Br)cc2)o1	-8	0	-3	-1	-15
CC/C(=N/Nc1ccc(Cl)cc1)c1cnnc(SC)n1	34*	0	-2	6	-9
CC1CCC(NC(=O)CN2CCC(n3nnc4cc(F)ccc43)CC2)CC1 (centres undefined)	41*	1	-2	-23	-39
O=C(NC1CC2CCCC(C1)N2Cc1ccccc1)c1cccc(F)c1 (centres undefined)	84*	0	-1	-22	-80
CCOC(=O)CNC(=O)Cn1cnc2sc(C)c(S(=O)(=O)N3CCOCC3)c2c1=O	8	1	-7	8	-5
Cc1cc(C)c(NC(=O)CN2C(=O)NC(CCc3ccccc3)C2=O)c(C)c1 (centres undefined)	32*	1	-3	-8	-3
COc1ccc(NC(=O)CSc2[nH]c(=O)cc(C)c2C#N)cc1OC	34*	0	-1	11	0
NC(=O)c1ccc(C(=O)c2ccc([N+](=O)[O-])cc2)cc1	-1	0	5	-9	62*
COc1cccc(C(=O)C2CCCN(Cc3cccn3-c3cccnc3)C2)c1 (centres undefined)	-2	0	1	-20	-11
Cc1ccccc1OCC(=O)Nc1ccc(OCc2cc(=O)n3ccsc3n2)cc1	.	0	.	8	.
CCN(CC)CCOC(=O)c1ccc(Cl)cc1	-5	0	-5	6	-46
CCOC(=O)CSc1nnc(CNC(=O)c2cccc(C)c2)n1C	35*	0	?	4	0
O=C(c1cc(S(=O)(=O)N2CCOCC2)ccc1Cl)N1CCCCC1CO (centres undefined)	.	.	2	.	-5
COCCN1C(=O)/C(=C/c2ccc(N3CCCC3)cc2)SC1=S	9	41*	-5	5	-9
O=C(NCC(c1cccnc1)N1CCc2ccccc2C1)C(=O)Nc1cccc(Cl)c1 (centres undefined)	.	-1	.	8	.
CCOC(=O)c1cc(-c2ccccc2)n(CC(=O)N(C)c2ccc(OC)cc2)c1C	.	0	.	16	.
SMILES	D2 antagonist	D2 ag-1	D2 ag-2	D2 PAM-1	D2 PAM-2
CC(C)CCNC(=O)CCn1c(=S)oc2ccccc21	-2	0	-5	44*	-7
COc1ccc(NS(=O)(=O)c2ccc(OC)c(NC(=O)CNC(=O)c3ccc(OC)cc3)c2)cc1	3	1	-2	-6	-1
CCOC(=O)c1c(C)[nH]c(C)c1C(=O)COC(=O)c1ccc(O)cc1	-7	4	0	12	-3
CCOC(=O)CSc1nnc(-c2cccs2)n1-c1ccccc1	-7	-1	-3	32*	7
Cc1csc(SCC(=O)Nc2ccc(C)c(F)c2)n1	37*	-1	-3	-23	-17
Cc1ccccc1C(=O)NC1CC2CCCC(C1)N2Cc1ccc(Cl)cc1 (centres undefined)	76*	1	-7	-23	-27
Cc1cc(C)cc(NC(=O)c2cccc(NC3=NC4CS(=O)(=O)CC4S3)c2)c1 (centres undefined)	34*	0	-10	4	-7
Nc1cc(=O)nc(SCC(=O)Nc2cccc(Cl)c2)n1CCc1ccccc1	.	.	.	-11	.
O=C(NCCCN1CCc2ccccc2C1)Nc1ccc(Br)cc1	31*	0	1	-19	-34
CCOC(=O)COc1cccc2c(=O)n(CC(=O)N3CCCCC3)ccc12	21	0	2	5	-4
COc1cccc(NC(=O)CN(C)C(=O)Cn2c(=O)oc3ccccc32)c1	-15	0	-2	0	-22
Cc1nc(Nc2cccc(O)c2)c2oc3ccccc3c2n1	33*	1	3	1	-15
O=C(CSc1nnc(COc2ccc(F)cc2)o1)N1CCCCC1	97*	0	-3	-15	1
COCCn1c(SCc2nc3sc(C(=O)OC)c(C)c3c(=O)[nH]2)nc2ccccc21	31*	1	-2	-5	-19
Cc1oc(C(C)(C)C)cc1C(=O)NC1CCN(Cc2ccccc2)CC1	85*	1	-5	-23	-20
CSc1ccc(CNC(=O)CN2C(=O)C3CCCCN3c3ccc(C(=O)N4CCCC4)cc32)cc1 (centres undefined)	.	.	.	-1	.
CN(C)S(=O)(=O)Nc1ccc(Oc2ccccc2)cc1	35*	0	-1	3	-20
CCn1nc(-c2ccccc2)c(-c2ccccc2)c(C(=O)Nc2ccc(S(N)(=O)=O)cc2)c1=O	.	-1	.	-1	.
COc1ccccc1/C=C/C(=O)Nc1ccc2c(c1)OCCO2	34*	0	1	-37	-37
COc1ccc(-c2nc3cc(C(C)C)ccc3o2)cc1NC(=O)c1ccccc1[N+](=O)[O-]	.	0	.	15	.
CCOc1ccc(NC(=O)C2CCC(CNc3c(N4CCC(C)CC4)c(=O)c3=O)CC2)cc1 (centres undefined)	31*	0	-3	4	6
